How the values were obtained:
[1] = molecular target: Casein kinase I isoform gamma-2 (Homo sapiens) (UniProt P78368); conditions: at 1 µM
[2] = molecular target: Casein kinase I isoform gamma-3 (Homo sapiens) (UniProt Q9Y6M4); conditions: at 0.1 µM
[3] = molecular target: Casein kinase I isoform gamma-3 (Homo sapiens) (UniProt Q9Y6M4); conditions: at 1 µM
[4] = molecular target: Cyclin-dependent kinase 1 (Homo sapiens) (UniProt P06493); conditions: at 0.1 µM
[5] = molecular target: Cyclin-dependent kinase 1 (Homo sapiens) (UniProt P06493); conditions: at 1 µM
[6] = molecular target: Cyclin-dependent kinase 2 (Homo sapiens) (UniProt P24941); conditions: at 0.1 µM
[7] = molecular target: Cyclin-dependent kinase 2 (Homo sapiens) (UniProt P24941); conditions: at 1 µM
[8] = molecular target: Cyclin-dependent kinase 2 (Homo sapiens) (UniProt P24941); conditions: at 0.1 µM; remark: listed apart in the source
[9] = molecular target: Cyclin-dependent kinase 2 (Homo sapiens) (UniProt P24941); conditions: at 1 µM; remark: listed apart in the source
[10] = molecular target: T1, CDK3/Cyclin E (Homo sapiens) (UniProt P24864+Q00526); conditions: at 0.1 µM
T1 sequence (P24864 whole entry, looked up): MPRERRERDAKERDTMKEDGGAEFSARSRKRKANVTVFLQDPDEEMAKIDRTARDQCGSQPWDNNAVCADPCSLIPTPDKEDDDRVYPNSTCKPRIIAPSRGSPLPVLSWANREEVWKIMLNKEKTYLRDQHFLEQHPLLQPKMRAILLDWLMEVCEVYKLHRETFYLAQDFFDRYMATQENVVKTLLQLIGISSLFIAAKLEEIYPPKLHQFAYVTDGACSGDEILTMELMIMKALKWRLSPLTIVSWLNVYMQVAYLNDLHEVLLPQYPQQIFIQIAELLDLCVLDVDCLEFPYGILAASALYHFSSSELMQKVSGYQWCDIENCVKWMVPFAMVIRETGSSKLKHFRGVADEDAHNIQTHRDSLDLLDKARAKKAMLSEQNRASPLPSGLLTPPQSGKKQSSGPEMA
T1 sequence (Q00526 whole entry, looked up): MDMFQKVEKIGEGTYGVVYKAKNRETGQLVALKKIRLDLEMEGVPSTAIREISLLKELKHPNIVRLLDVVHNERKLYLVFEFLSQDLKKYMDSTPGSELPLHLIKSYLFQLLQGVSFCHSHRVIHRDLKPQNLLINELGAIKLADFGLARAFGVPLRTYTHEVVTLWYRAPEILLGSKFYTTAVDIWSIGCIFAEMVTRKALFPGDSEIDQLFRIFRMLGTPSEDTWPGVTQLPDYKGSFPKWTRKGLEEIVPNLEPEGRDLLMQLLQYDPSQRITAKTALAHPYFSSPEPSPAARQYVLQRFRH

[11] = molecular target: T1, CDK3/Cyclin E (Homo sapiens); conditions: at 1 µM
[12] = molecular target: Cyclin-dependent kinase 4 (Homo sapiens) (UniProt P11802); conditions: at 0.1 µM
Cyclin-dependent kinase 4 (Homo sapiens), sequence (P11802 whole entry): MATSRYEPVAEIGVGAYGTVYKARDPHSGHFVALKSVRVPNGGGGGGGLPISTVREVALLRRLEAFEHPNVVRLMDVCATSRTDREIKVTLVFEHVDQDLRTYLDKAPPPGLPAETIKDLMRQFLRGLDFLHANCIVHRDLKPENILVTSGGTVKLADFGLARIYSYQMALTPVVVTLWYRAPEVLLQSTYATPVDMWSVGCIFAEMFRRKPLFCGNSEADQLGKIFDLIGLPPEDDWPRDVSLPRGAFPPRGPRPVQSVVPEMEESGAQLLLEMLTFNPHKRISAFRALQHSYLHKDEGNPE

[13] = molecular target: Cyclin-dependent kinase 4 (Homo sapiens) (UniProt P11802); conditions: at 1 µM
[14] = molecular target: Cyclin-dependent kinase 5 (Homo sapiens) (UniProt Q00535); conditions: at 0.1 µM
Cyclin-dependent kinase 5 (Homo sapiens), sequence (Q00535 whole entry, looked up): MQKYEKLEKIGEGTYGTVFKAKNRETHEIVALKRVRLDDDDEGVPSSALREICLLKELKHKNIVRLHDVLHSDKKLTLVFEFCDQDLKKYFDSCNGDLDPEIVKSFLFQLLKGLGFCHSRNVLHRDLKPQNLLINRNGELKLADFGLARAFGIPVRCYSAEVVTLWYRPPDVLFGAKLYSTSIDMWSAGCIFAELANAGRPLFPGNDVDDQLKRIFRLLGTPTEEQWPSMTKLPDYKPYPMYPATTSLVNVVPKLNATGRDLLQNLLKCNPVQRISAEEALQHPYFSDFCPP

[15] = molecular target: Cyclin-dependent kinase 5 (Homo sapiens) (UniProt Q00535); conditions: at 1 µM
[16] = molecular target: Cyclin-dependent kinase 6 (Homo sapiens) (UniProt Q00534); conditions: at 0.1 µM
Cyclin-dependent kinase 6 (Homo sapiens), sequence (Q00534 whole entry): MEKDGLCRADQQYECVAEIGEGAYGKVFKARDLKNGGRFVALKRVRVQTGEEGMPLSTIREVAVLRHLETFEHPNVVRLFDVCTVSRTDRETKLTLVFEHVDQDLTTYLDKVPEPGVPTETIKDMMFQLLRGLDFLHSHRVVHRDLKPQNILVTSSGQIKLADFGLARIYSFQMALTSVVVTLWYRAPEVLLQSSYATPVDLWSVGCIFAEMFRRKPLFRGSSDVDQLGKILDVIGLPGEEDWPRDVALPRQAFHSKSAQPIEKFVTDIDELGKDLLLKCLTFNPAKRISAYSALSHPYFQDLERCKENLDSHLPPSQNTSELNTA

[17] = molecular target: Cyclin-dependent kinase 6 (Homo sapiens) (UniProt Q00534); conditions: at 1 µM
[18] = molecular target: Dual specificity protein kinase CLK2 (Homo sapiens) (UniProt P49760); conditions: at 0.1 µM
Dual specificity protein kinase CLK2 (Homo sapiens), sequence (P49760 whole entry, looked up): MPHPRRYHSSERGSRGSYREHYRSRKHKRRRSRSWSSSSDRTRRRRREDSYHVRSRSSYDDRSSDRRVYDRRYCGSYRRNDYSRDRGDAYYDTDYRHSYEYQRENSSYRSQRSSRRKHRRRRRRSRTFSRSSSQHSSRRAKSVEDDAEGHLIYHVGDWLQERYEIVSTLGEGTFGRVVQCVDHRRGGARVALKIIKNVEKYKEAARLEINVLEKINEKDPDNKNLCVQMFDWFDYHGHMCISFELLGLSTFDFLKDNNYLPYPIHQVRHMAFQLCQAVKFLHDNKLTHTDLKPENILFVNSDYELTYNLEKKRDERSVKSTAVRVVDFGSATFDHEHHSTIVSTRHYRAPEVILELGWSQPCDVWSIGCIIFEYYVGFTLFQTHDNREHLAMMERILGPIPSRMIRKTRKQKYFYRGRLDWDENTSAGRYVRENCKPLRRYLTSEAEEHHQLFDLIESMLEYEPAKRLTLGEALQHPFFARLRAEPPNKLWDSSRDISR

[19] = molecular target: Dual specificity protein kinase CLK2 (Homo sapiens) (UniProt P49760); conditions: at 1 µM
[20] = molecular target: Dual specificity protein kinase CLK3 (Homo sapiens) (UniProt P49761); conditions: at 0.1 µM
Dual specificity protein kinase CLK3 (Homo sapiens), sequence (P49761 whole entry, looked up): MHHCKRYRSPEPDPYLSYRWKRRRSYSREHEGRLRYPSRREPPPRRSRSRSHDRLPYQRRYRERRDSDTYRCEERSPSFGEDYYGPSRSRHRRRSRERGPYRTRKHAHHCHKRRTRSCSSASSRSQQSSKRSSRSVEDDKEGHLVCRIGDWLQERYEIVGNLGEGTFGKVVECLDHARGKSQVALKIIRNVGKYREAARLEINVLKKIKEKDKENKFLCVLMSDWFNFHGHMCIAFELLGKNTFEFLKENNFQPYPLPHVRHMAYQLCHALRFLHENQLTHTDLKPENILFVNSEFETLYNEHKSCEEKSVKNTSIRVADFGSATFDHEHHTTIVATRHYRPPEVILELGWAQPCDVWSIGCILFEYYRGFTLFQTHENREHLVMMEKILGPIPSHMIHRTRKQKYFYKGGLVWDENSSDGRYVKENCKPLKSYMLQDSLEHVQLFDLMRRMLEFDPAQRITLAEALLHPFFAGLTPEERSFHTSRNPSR

Casein kinase I isoform gamma-3 (Homo sapiens), sequence (Q9Y6M4 whole entry, looked up, canonical isoform): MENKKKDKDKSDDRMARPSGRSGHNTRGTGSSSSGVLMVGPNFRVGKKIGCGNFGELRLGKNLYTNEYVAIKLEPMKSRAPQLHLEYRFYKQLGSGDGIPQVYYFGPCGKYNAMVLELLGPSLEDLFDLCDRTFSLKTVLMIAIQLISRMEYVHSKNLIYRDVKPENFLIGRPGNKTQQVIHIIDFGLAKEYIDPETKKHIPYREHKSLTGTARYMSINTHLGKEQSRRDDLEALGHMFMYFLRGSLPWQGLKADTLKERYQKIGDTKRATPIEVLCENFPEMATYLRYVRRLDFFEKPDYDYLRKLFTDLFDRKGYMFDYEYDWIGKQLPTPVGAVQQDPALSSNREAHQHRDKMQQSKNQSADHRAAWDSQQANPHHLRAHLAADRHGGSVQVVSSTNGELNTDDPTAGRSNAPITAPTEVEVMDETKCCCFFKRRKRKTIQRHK
Casein kinase I isoform gamma-2 (Homo sapiens), sequence (P78368 whole entry, looked up, canonical isoform): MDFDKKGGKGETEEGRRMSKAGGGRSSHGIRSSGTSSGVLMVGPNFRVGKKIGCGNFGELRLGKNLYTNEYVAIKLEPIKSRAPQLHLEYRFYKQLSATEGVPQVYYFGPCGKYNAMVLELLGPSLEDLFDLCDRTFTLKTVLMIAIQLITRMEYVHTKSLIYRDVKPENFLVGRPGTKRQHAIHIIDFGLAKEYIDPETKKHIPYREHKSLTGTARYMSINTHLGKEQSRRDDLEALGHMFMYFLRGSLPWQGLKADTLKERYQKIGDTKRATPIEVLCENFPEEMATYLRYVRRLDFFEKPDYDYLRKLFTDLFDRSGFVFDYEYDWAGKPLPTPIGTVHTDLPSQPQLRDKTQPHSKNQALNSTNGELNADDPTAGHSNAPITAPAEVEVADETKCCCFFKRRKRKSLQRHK
Cyclin-dependent kinase 1 (Homo sapiens), sequence (P06493 whole entry, looked up): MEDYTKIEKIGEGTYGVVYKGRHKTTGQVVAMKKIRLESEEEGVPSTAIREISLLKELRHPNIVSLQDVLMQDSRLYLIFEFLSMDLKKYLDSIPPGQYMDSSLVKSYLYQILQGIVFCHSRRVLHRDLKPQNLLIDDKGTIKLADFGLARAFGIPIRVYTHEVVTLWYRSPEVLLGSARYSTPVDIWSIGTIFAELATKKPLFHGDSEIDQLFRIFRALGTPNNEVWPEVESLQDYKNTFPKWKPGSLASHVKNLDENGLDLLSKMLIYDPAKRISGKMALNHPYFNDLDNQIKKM

| Structure (SMILES) | inhibition [1] [%] | inhibition [2] [%] | inhibition [3] [%] | inhibition [4] [%] | inhibition [5] [%] | inhibition [6] [%] | inhibition [7] [%] | inhibition [8] [%] | inhibition [9] [%] | inhibition [10] [%] | inhibition [11] [%] | inhibition [12] [%] | inhibition [13] [%] | inhibition [14] [%] | inhibition [15] [%] | inhibition [16] [%] | inhibition [17] [%] | inhibition [18] [%] | inhibition [19] [%] | inhibition [20] [%] |
| --- | --- | --- | --- | --- | --- | --- | --- | --- | --- | --- | --- | --- | --- | --- | --- | --- | --- | --- | --- | --- |
| N#Cc1c(NC(=O)CN2CCOCC2)sc2c1CCCC2 | 6.04 | 4.84 | 6.07 | 4.8 | 4.23 | 3.4 | 4.28 | 6.96 | 8.06 | 5.84 | 0.79 | 6.39 | 5.4 | 4.75 | 5.34 | 5.33 | 7.63 | 1.09 | 2.7 | 4.98 |
| Fc1ccc(-c2cc(-c3c[nH]nc3-c3ccccn3)ccn2)cc1 | 6.19 | 4.09 | 6.73 | 0.86 | -0.63 | 2.51 | 5.92 | 2.72 | 3.29 | 2.03 | -1.83 | 1.98 | 1.18 | -0.24 | -1.54 | -0.57 | 2.29 | 2.53 | 2.71 | 1.32 |
| COc1ccc2[nH]c3c4[nH]c5ccc(OC)cc5c4c4c(c3c2c1)C(=O)NC4=O | 3.1 | 4.06 | 5 | 0.17 | 3.22 | 1.85 | 3 | 3.64 | 4.91 | 2.31 | 6.02 | 2.56 | 7.55 | 1.11 | 2.57 | 2.91 | 3.6 | 5.12 | 20.3 | 2.17 |
| CCCN(CCS(C)(=O)=O)Cc1ccc(-c2ccc3ncnc(Nc4ccc(OCc5cccc(F)c5)c(Cl)c4)c3c2)o1 | 3.18 | -1.08 | 1.11 | 2.23 | 8.04 | 0.78 | -1.6 | 1.97 | 7 | 0.67 | -1.26 | 1.25 | 5.06 | 2.08 | 6.83 | 1.99 | 7 | 1.46 | 0.75 | 1.51 |
| Fc1cccc(COc2ccc(Nc3ncnc4sc(-c5ccco5)cc34)cc2Cl)c1 | 4.82 | 3.95 | 3.97 | -1.09 | 1.41 | 2.79 | 2.68 | 3.66 | 6.69 | -0.59 | -1.8 | 3.4 | 5.13 | -0.01 | 2.77 | 0.43 | -0.36 | 1.15 | -0.23 | 0.59 |
| COc1ccc(CNC(=O)c2ccc(-c3cc(-c4nnc(C)o4)ccc3C)cc2)cc1 | 0.62 | 0.01 | 0.83 | 1.08 | 1.37 | -2.09 | -1.7 | 1.68 | 3.08 | 3.23 | -1.03 | 1.82 | 2.19 | 1.52 | 1.19 | -1.69 | -2.05 | 0.99 | 2.3 | 2.46 |
| [O-][S+]1CCN(Cc2ccc(-c3ccc4ncnc(Nc5ccc(OCc6cccc(F)c6)c(Cl)c5)c4c3)o2)CC1 | 5.36 | 4.15 | 2.36 | 2.01 | -1.04 | 3.62 | 4.32 | 5.35 | 6.57 | 0.55 | -2.03 | 3.89 | 6.99 | 4 | 3.88 | 0.87 | 3.99 | 1.02 | -0.02 | 1.18 |
| Cc1ccc(O)cc1Nc1ccnc2cc(-c3ccccn3)ccc12 | 6.53 | 4.03 | 6.72 | 0.02 | 1.83 | 0.84 | 6.62 | 3.98 | 4.84 | 1.95 | -0.7 | 3.48 | 4.45 | 0.73 | 1.9 | 1.92 | 4.31 | 1.89 | 3.5 | 2.09 |
| CC(=O)Nc1cccc(C#Cc2cncnc2Nc2ccc(OCc3cccc(F)c3)c(Cl)c2)c1 | 2.49 | 2.41 | 1.12 | -0.4 | 0.31 | 0.72 | 1.81 | 2 | 0.87 | 1.66 | 0.86 | 1.84 | 1.74 | 0.82 | 0.21 | -0.8 | -0.16 | 2.3 | 1.56 | -0.12 |
| COc1ccc(-c2oc3ncnc(N)c3c2-c2ccc(NC(=O)Nc3cc(C(F)(F)F)ccc3F)cc2)cc1 | 1.65 | 0.82 | 3.84 | 0.92 | 7.71 | 1.73 | 28.1 | 4.28 | 28.8 | 4.83 | 42.4 | 3.09 | 5.04 | 1.02 | 4.32 | 3.24 | 3.67 | 3.66 | 26.6 | 1.97 |
| CCNC(=O)O[C@H]1CN[C@H](C#Cc2cc3ncnc(Nc4ccc(OCc5cccc(F)c5)c(Cl)c4)c3s2)C1 | 2.86 | 3.84 | 0.57 | 0.57 | 2.13 | 2.63 | -0.72 | 2.61 | 3.62 | 1.08 | 0.27 | 2.39 | 3.42 | 0.38 | 1.78 | 9.65 | 9.16 | 1.63 | 2.34 | 0.76 |
| COc1ccc(-c2cc(-c3c[nH]nc3-c3ccccn3)ccn2)cc1 | 5.19 | 3.68 | 6.59 | 0.11 | 1.79 | 1.84 | 7.74 | 4.73 | 5.82 | 2.59 | 0.46 | 2.18 | 1.82 | 1.02 | 1.41 | 4.13 | -0.9 | 0.77 | 0.26 | 3.07 |
| CCn1c(-c2nonc2N)nc2c(C#CC(C)(C)O)nc(OC[C@H](N)c3ccccc3)cc21 | 5.45 | 1.72 | 4.23 | 2.55 | 0.95 | 3.52 | 4.36 | 0.77 | 2.97 | -2.75 | -0.33 | 2.31 | 2.26 | 1.23 | 3.05 | -3.58 | -0.97 | 1.87 | 12.1 | 1.29 |
| c1cc(-c2cnn3nc(N4CCOCC4)ccc23)nc(NC2CC2)n1 | 10.4 | 2.89 | 8.91 | 2.3 | 21.7 | 6.45 | 50.7 | 9.31 | 43.2 | 2.41 | 17.4 | 15 | 57.8 | 2.71 | 23.3 | 11.8 | 30.7 | 9.32 | 52 | 1.88 |
